# Assay results as given in PubChem BioAssay AID1259354 (Paczesny and Yang Labs, IUPUI and University of Michigan, 2018).
# “And” between values parts separate entries of the source, which are not always exact repeats. Identical values can stand only once. Out of some 78,000 compounds screened, about 1,800 (2.3%) were called active. Roughly 27% stayed inconclusive and do not appear here. Rule as the data show it: active = inhibition above about 30%; inconclusive = mostly about 10% to 28%; inactive = weaker than that. For the sample, actives were picked, then their nearest neighbours and some compounds at random.
# Molecular target: Interleukin-1 receptor-like 1 (Homo sapiens) (UniProt Q01638)
# Sequence (Q01638 whole entry, looked up): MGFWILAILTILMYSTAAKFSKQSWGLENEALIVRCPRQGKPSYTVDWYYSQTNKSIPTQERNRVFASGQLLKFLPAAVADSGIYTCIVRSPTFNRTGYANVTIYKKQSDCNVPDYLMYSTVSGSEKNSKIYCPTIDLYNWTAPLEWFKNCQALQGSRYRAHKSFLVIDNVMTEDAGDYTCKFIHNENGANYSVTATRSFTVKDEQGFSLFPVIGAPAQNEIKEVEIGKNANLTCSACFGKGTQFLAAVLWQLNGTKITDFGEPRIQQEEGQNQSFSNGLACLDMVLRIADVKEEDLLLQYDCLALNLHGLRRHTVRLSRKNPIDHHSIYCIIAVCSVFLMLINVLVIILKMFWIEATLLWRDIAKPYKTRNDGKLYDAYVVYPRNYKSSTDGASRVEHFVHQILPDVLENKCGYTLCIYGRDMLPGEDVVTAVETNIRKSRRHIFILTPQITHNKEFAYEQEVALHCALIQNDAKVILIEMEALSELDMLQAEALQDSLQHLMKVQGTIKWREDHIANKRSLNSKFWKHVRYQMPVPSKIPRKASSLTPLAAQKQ
# Experiment: blocks human ST2 binding to IL-33, primary screen, biochemical, AlphaLISA (AID 1259354)
# Conditions: AlphaLISA ST2-Fc/biotin-IL-33 interaction, 1 h; at 17 µM, active compounds read high
row,Structure (SMILES),inhibition
1,Cc1ccc(N2NC(=O)/C(=C/c3ccc4c(c3)OCO4)C2=O)cc1Cl,inactive
2,C=CCn1c(-c2ccccc2)csc1=Nc1ccc(O)cc1,53% (active) and 41% (active)
3,Cn1c(=O)c2c(nc(N3CCCCCC3)n2CC(O)COc2ccc(Cl)cc2)n(C)c1=O (configuration not stated),inactive
4,O=C1CC(N2CCc3ccccc3C2)C(=O)N1c1ccc([N+](=O)[O-])cc1 (configuration not stated),inactive
5,O=[N+]([O-])c1cc(Cl)ccc1N1CCN(c2ccc([N+](=O)[O-])c3cccnc23)CC1,56% (active)
6,CCOc1ccc(NC(=O)C2CCN(S(=O)(=O)c3ccc(OC)c(OC)c3)CC2)cc1,inactive
7,COc1ccc(N=Cc2ccc3ncccc3c2)cc1,inactive
8,O=C(Nc1ccccc1-c1ccccc1)c1ccccc1[N+](=O)[O-],inactive
9,N#Cc1c2c(c(-n3ccnc3)n3c1nc1ccccc13)CCC2,inactive
10,CCC(=O)Nc1ccc(Nc2nc(C)cc(Nc3ccc(OC)cc3)n2)cc1,inactive
11,CN(C)C(=O)c1ccc(S(=O)(=O)NC2CCCCCC2)s1,inactive
12,Cc1ccc(N(C(=O)c2ccccc2Br)C2C=CS(=O)(=O)C2)cc1C (configuration not stated),inactive
13,CN(C)c1ccc(/C=C\c2nc3ccccc3c(=O)n2-c2ccc(C(=O)O)cc2)cc1,inactive
14,Cc1nn(-c2cccc(Br)c2)c(C)c1[C@@H]1C=C[C@@H](NS(=O)(=O)c2ccccc2)C1,inactive
15,N#C/C(=C\c1ccc(-c2cccc([N+](=O)[O-])c2)o1)C(=O)Nc1cccc(C(F)(F)F)c1,30% (active)
16,N#C/C(=C\c1cccc(F)c1)c1nc(-c2ccc3c(c2)OCO3)cs1,inactive
17,O=C(Nc1ccc2c(c1)OCCO2)c1cc2cc3ccc(Cl)cc3nc2o1,47% (active)
18,CC1CCCC(NC(=O)C2CCCN(S(=O)(=O)c3cnc[nH]3)C2)C1C (configuration not stated),inactive
19,COc1ccc(OC)c(S(=O)(=O)NCCC(C)C)c1,inactive
20,CN(Cc1ccccc1)C(=O)CN(C)S(=O)(=O)c1ccc(Cl)cc1,inactive
21,O=C1C(Nc2ccc(O)cc2)=C(n2nnc3ccccc32)C(=O)c2ccccc21,47% (active)
22,O=[N+]([O-])c1ccc(O)c(C=Nc2ccc3oc(-c4ccccc4)nc3c2)c1,inactive

row,Structure (SMILES),inhibition
1,Cc1ccc(CNC(=O)c2ccc3nc4sc5c(c4c(=O)n3c2)CCCC5)cc1,inactive
2,Cc1ccc(C(=O)N2N=C(c3ccccc3)CC2c2ccccc2)cc1 (configuration not stated),inactive
3,CC1=NN(Cc2ccccc2)C(=O)/C1=C/c1ccc(N(C)C)cc1,44% (active)
4,COc1cc(NS(=O)(=O)c2ccc3c(c2)CCN3C(=O)C2CC2)cc(OC)c1,inactive
5,O=C(COc1cccc([N+](=O)[O-])c1)Nc1ccc(-c2nnc(-c3ccco3)o2)cc1,45% (active)
6,COc1ccc(C2CC(c3ccc(C)cc3)Nc3ncnn32)cc1 (configuration not stated),inactive
7,COc1ccc(NC(=O)Cn2cnc3scc(-c4ccccc4)c3c2=O)cc1Cl,inactive
8,OC(C#Cc1ccccc1)C#Cc1ccccc1,inactive
9,O=C(c1cccc(I)c1)n1nnc2ccccc21,inactive
10,O=C(c1ccnc(-n2cnnc2)c1)N1CCC2(CC1)C(=O)Nc1ccccc12,inactive
11,Cc1nn(-c2ccccn2)c2c1C(=O)/C(=C/Nc1cccc(C(F)(F)F)c1)CC2,35% (active)
12,CC1=C(C(N)=O)C(c2ccccc2Cl)n2ncnc2N1 (configuration not stated),inactive
13,Fc1cccc(N2N=C(/C=C/c3cccs3)CC2c2cccs2)c1 (configuration not stated),32% (active)
14,O=C(Nc1nnc(-c2cccs2)o1)c1ccc(S(=O)(=O)N2CCCc3ccccc32)cc1,inactive
15,COc1ccc2nc(NC(=O)Cc3c(C(=O)O)n(C)c4ccccc34)sc2c1,inactive
16,COc1cccc(-c2ncnn2-c2sc3c(c2C#N)CCCCC3)c1,65% (active)
17,O=c1c2c(nc(SCc3ccccc3)n1-c1ccc(Br)cc1)CCS2,inactive
18,CC(=O)Nc1ncc2c(n1)CC(c1ccc(F)cc1)CC2=O (configuration not stated),inactive
19,CCCCNC(=O)CNC(=O)Cn1ccc2ccccc2c1=O,inactive
20,O=C(c1cccc(-c2ncc[nH]2)c1)N1Cc2cnn(CCO)c2C1,inactive
21,CCc1cccc(NS(=O)(=O)c2cc(Br)cc3c2N(C(C)=O)C(C)C3)c1 (configuration not stated),inactive
22,CCOc1ccc(Cn2c(CNS(=O)(=O)c3cnn(C(F)F)c3C)nc3cccnc32)cc1,inactive

row,Structure (SMILES),inhibition
1,COc1ccc(-c2cccc(-n3cccn3)c2)cc1C(N)=O,inactive
2,Nc1ccc(Oc2ccc(Cl)cc2)cc1,37% (active)
3,FC(F)(F)c1ccnc(NCc2cccnc2-n2ccnc2)c1,inactive
4,O=C(Cn1nc(-c2ccccc2)ccc1=O)NCCN1CCOCC1,inactive
5,COc1ccc(C2CC(c3ccc([N+](=O)[O-])cc3)=NN2)cc1 (configuration not stated),30% (active)
6,CCOc1ccc(S(=O)(=O)Nc2ccccc2F)c2cccnc12,inactive
7,COc1ccc(C2NC(=O)N(C)C(C)=C2[N+](=O)[O-])cc1 (configuration not stated),inactive
8,Cc1ccc(-c2noc(CCC(=O)N(C)c3cc(Cl)ccc3C)n2)cc1,inactive
9,COc1ccc(N2CN=c3s/c(=C/c4ccc([N+](=O)[O-])cc4)c(=O)n3C2)cc1,inactive
10,Cc1nn(C(=O)c2ccccc2)c(C)c1Sc1ccccc1,inactive
11,O=C(NC1CCCCCCC1)c1cccs1,inactive
12,O=C(O)Cn1c2ccccc2c2cc(Cl)ccc21,inactive
13,CCOc1ccc(-n2c(C)cc(C(=O)CN3CCC(C)CC3)c2C)cc1,inactive
14,Cc1cccc(OCC(=O)Nc2cc(C(F)(F)F)ccc2Cl)c1,inactive
15,O=S(=O)(NCc1ccccc1)N1CCc2[nH]nc(C3CCC3)c2C1,inactive
16,CC(=O)c1ccc(NC(=O)CCC2CCCCC2)cc1,inactive
17,Cc1ccc(NC(=O)c2ccc(Br)o2)c(C)c1,inactive
18,Cc1ccc(-n2c(SCC(=O)Nc3ccccc3C(F)(F)F)nc3c(c2=O)SCC3)cc1,inactive
19,CCOCCCNC(=O)c1oc2ccc(S(=O)(=O)N3CCC(C)CC3)cc2c1C,inactive
20,O=C(CCN1C(=O)c2ccccc2C1=O)Nc1cccc(C(F)(F)F)c1,inactive
21,Cc1cc(/C=C2/C(=O)NC(=O)N(C)C2=O)c(C)n1-c1ccc(Cl)c(Cl)c1,34% (active)
22,COc1cc(/C=C2/C(=O)N(c3ccc(Cl)c(Cl)c3)N=C2C)cc(Br)c1O,37% (active)

row,Structure (SMILES),inhibition
1,CCn1cc(S(=O)(=O)N2CCCC2c2ccccn2)c(C)n1 (configuration not stated),inactive
2,O=[N+]([O-])c1cc(Cl)ccc1N1CCCNCC1,inactive
3,Cc1cc(C)c(C#N)c(SCC(=O)c2ccc3c(c2)OCO3)n1,inactive
4,Cc1cccc2nc(-c3ccco3)c(Nc3ccc(F)cc3)n12,inactive
5,O=C(CSC1=Nc2ccccc2C2=NC(Cc3ccccc3)C(=O)N12)NC1CCCCC1 (configuration not stated),inactive
6,COc1ccccc1C(=O)Nc1ccc2c(c1)NC(=O)CC2c1ncc[nH]1 (configuration not stated),inactive
7,O=C(C1CCCN(Cc2c[nH]c3ccccc23)C1)N1CCCCCC1 (configuration not stated),inactive
8,Cc1cccc(C)c1OCC(=O)Nc1ccc([N+](=O)[O-])cc1,inactive
9,CSc1ccccc1NC(=O)c1cc(-c2ccc(Br)cc2)on1,inactive
10,COc1ccc(CC(=O)Nc2ccc(-c3nnc(-c4ccccc4)o3)cc2)cc1,inactive
11,COCCn1ccnc1-c1[nH]cnc1-c1ccccc1,inactive
12,Cc1nn(C(=O)/C=C/c2ccccc2)c(C)c1Sc1ccccc1,39% (active)
13,O=C(CN1C(=O)CC(c2ccccc2)Sc2ccccc21)NCc1ccco1 (configuration not stated),inactive
14,CCOc1cc(/C=C2\C(=O)NC(=O)N(c3ccc(Br)cc3)C2=O)ccc1O,inactive
15,CC(C)c1ccc(-c2nc(N3CCCCC3)nc3n[nH]c(N)c23)cc1,inactive
16,CCN(CC)S(=O)(=O)c1ccc(C(=O)Nc2nnc(-c3cc(OC)cc(OC)c3)o2)cc1,inactive
17,c1ccc(-c2csc3ncnc(N4CCCCC4)c23)cc1,inactive
18,Cc1cccc(OCC(=O)Nc2ccc(-c3nc4ncccc4o3)cc2)c1,inactive
19,CC(C)NC(=O)C(CCO)NC(C)C (configuration not stated),inactive
20,COCCO[C@H]1[C@H](NC(=O)C(C)C)c2ccccc2C12CCN(C(=O)c1cc(C(C)C)on1)CC2,inactive
21,COc1ccc(S(=O)(=O)Nc2ccc(Br)cc2)cc1,inactive
22,CN1CCCC2(CC1)CCN(C(=O)c1cc3ccccc3n(C)c1=O)CC2,inactive

row,Structure (SMILES),inhibition
1,Cc1ccccc1CC1(C(=O)O)CCCN(c2cc(C3CC3)ncn2)C1 (configuration not stated),inactive
2,CN1CCN(CCCNC(=O)COc2ccc3c(c2)C(=O)CC(C)(C)O3)CC1,inactive
3,C=CCOc1ccc(C2C(C(=O)OCC(C)C)=C(C)N=C3SCCC(=O)N32)cc1 (configuration not stated),inactive
4,CC1CC(C)CN(C2CC(=O)N(c3ccc(Br)cc3Br)C2=O)C1 (configuration not stated),inactive
5,O=C1CCCN1C1CCN(Cc2nnc(C3CC3)o2)CC1,inactive
6,O=C(Nc1ccc([N+](=O)[O-])cc1Br)c1cncc(Br)c1,47% (active)
7,O=C(CN1CCN(Cc2cccc(Cl)c2)C1=O)N1CCCC1,inactive
8,Cc1ccc(-n2c(SCC(=O)Nc3ccc([N+](=O)[O-])cc3)nc3c(c2=O)SCC3)cc1,36% (active)
9,CN(C)CCCn1c(-c2ccc(Cl)cc2)csc1=Nc1ccccc1,63% (active) and 45% (active)
10,FC(F)(F)c1cccc(NCn2nnc3ccccc32)c1,inactive
11,CCc1ccc(S(=O)(=O)N=C2C=C(Nc3ccc(OC)cc3)C(=O)c3ccccc32)cc1,95% (active)
12,CC1CCN(S(=O)(=O)c2ccc(Cl)c(C(=O)Nc3ccccc3[N+](=O)[O-])c2)CC1,34% (active)
13,O=C1NC(=O)/C(=C\c2ccc(-c3cccc(Cl)c3)o2)S1,inactive
14,CSCc1nnc(NC(=O)c2ccc(S(=O)(=O)N3CCCc4ccccc43)cc2)o1,inactive
15,O=C(CN1C(=O)CC(c2ccccc2)=Nc2ccccc21)Nc1ccc(Cl)cc1,inactive
16,COc1cc2c(C(=O)N3CCCC3)cn(C)c(=O)c2cc1OC,inactive
17,C[C@@H](NC(=O)C1=C[C@@H](NC(=O)CS(=O)(=O)c2ccccc2)[C@@H](O)[C@H](O)C1)C(N)=O,inactive
18,Brc1ccc(CSc2cccc3cccnc23)cc1,inactive
19,Nc1nonc1-n1nnc(CN2CCCCC2)c1CN1CCCCC1,inactive
